Screens (PubChem)
Hits are enriched below; roughly 3.5% of the tested compounds scored in any of these assays.
TEAD-YAP inh = TEAD-YAP interaction inhibition, primary screen, TEAD-YAP interaction inhibitor project, luminescence, HEK-TIYL cells; TEAD-Gal4/YAP UAS-luciferase luminescence; inhibition, % at 9.12 µM; actives 1.4% (n = 640,000); AID 1259422, 2018; in the data active means inhibition above about 32%;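 further: 0% = median of test compound wells and 100% = reference inhibitor wells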
MITF inh = MITF inhibitors, primary screen, biochemical, AlphaScreen, human; Microphthalmia-associated transcription factor (Homo sapiens), O75030; AlphaScreen MITF homodimerization, bead proximity signal; inhibition, % at 2.6 µM; actives 0.91% (n = 650,000); in the data active means inhibition above about 50%;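 further: 0% = vehicle wells with protein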
FBW7 act = FBW7 E3 ligase activators, primary screen, biochemical, AlphaScreen, human. F-box/WD repeat-containing protein 7 (Homo sapiens), Q969H0. AlphaScreen FBW7–phospho-cyclin E peptide binding, activator screen. AID 1259310, 2017. normalized activity (activation), % at 26.1 µM. actives 0.13% (n = 650,000); in the data active means normalized activity above about 1.9%;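 further: purified mutant Fbw7 with reduced substrate affinity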
Target sequence (Q969H0 whole entry, looked up): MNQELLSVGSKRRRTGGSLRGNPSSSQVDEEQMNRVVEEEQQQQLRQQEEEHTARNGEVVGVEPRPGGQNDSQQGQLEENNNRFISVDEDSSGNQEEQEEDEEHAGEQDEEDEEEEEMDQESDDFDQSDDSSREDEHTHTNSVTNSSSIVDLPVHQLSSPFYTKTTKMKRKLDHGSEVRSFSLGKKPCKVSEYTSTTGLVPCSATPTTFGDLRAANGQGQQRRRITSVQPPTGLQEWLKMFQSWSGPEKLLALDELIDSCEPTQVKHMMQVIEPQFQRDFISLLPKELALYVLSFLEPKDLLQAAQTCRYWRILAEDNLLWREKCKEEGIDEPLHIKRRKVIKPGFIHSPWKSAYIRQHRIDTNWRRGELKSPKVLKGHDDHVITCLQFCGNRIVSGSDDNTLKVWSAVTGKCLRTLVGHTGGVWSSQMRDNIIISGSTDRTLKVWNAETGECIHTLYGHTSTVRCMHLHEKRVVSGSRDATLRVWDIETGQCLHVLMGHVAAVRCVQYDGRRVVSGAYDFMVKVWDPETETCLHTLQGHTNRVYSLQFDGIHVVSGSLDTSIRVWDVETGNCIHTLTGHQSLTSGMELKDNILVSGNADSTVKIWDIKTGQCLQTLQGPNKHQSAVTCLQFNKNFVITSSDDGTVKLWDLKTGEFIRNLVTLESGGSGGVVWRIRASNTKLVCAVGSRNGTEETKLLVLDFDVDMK
GPR151 activ = activators of human GPR151, primary screen, cell-based, PathHunter beta-arrestin, luminescence | PathHunter beta-arrestin GPR151 cells | activation, % at 11.2 µM | G-protein coupled receptor 151 (Homo sapiens), Q8TDV0 | actives 1% (n = 650,000); in the data active means activation above about 4.9%;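 further: 0% = median of compound wells and 100% = cells with positive control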
GPR151 confirm = GPR151 activators, triplicate retest, confirmation, cell-based, PathHunter beta-arrestin, luminescence; shares compounds with GPR151 activ; GPR151 PathHunter beta-arrestin cells, 90 min; % of EA-reagent control over plate median; activation, % at 11.2 µM; 6,700 tested, under 10 active;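 active means mean percent activation across replicates above the confirmation screen cutoff of 4.91%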
GPR119 ag = GPR119 activators in beta-arrestin cells, counter-screen for GPR151 activator project, cell-based, PathHunter beta-arrestin, luminescence, triplicate. shares compounds with GPR151 activ. 90 min; 0 = compound-well median, 100 = enzyme-acceptor control. actives 0.3% (n = 6,700). activation, % at 11.2 µM;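 active means mean percent activation in the counterscreen above 29.09%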;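 further: counterscreen on off-target GPR119 to flag nonselective hits from the GPR151 activator screen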
Starred values were filed as active, the others as inactive; x = no result shown.

SMILES	TEAD-YAP inh	MITF inh	FBW7 act	GPR151 activ	GPR151 confirm	GPR119 ag
Cc1cc(OCC(=O)NCc2ccc(F)cc2)ccc1Cl	2.0	6.6	0.0	6.1*	-0.7	-2.5
O=C(c1ccccc1)c1ccc(-n2ccnc2)c([N+](=O)[O-])c1	2.6	8.0	-0.1	7.3*	-0.2	3.2
Cc1ccccc1NC(=S)N(Cc1cccc(Br)c1)CC1CCC(C(=O)O)CC1 (stereo not drawn)	-0.2	-1.0	-0.1	7.6*	-0.7	-1.8
CCOC(=O)c1c(NC(=O)CSc2nnc(CNC(=O)c3cc(OC)cc(OC)c3)n2Cc2ccccc2)sc2c1CCCC2	-3.5	-9.1	0.0	5.0*	0.1	-7.8
CCNC(=O)C(=O)NCc1ccc(C)cc1	-2.9	16.1	0.6	0.2	x	x
O=S(=O)(c1ccccc1)N1N=C(c2ccccc2)CC1c1ccco1 (stereo not drawn)	20.5	10.1	0.2	5.4*	0.0	-2.4
Cc1ccc(OCCN2CCCC2)c([N+](=O)[O-])c1	0.5	45.7	0.1	5.3*	-0.2	-6.6
Cc1nnc(NC(=O)C(C)N2CCN(C)CC2)s1 (stereo not drawn)	4.3	-3.2	0.0	1.4	x	x
CC(=O)C1=C(O)C(=O)N(CCO)C1c1cccnc1 (stereo not drawn)	3.3	14.3	-0.1	-1.0	x	x
O=C(C[n+]1cccc2ccccc21)c1ccccc1	-6.8	10.6	0.1	-2.7	x	x
O=C1CN(C(=O)COC(=O)CCCSc2nc3ccccc3s2)c2ccccc2N1	17.2	2.2	0.1	-4.4	x	x
COc1cc(C(=O)Nc2nc3ccccc3s2)c(Br)c(OC)c1OC	-64.1	19.9	0.6	1.3	x	x
CCC(=O)n1cc(/C=C2\SC(=NC)N(C)C2=O)c(-c2ccccc2)n1	-17.4	-9.2	-0.2	-0.1	x	x
N#C/C(=C\c1ccc[nH]1)C(=O)N1CCc2ccccc2C1	-28.1	0.0	-0.2	5.3*	1.1	8.8
O=C(N/N=C/c1ccccc1O)/C(=C\c1cccs1)NC(=O)c1ccccc1	13.9	-41.9	0.0	1.2	x	x
COC(=O)c1ccc(NC(=O)/C=C/c2ccccc2Cl)cc1	-5.1	5.3	1.3	6.1*	-0.4	5.7
COc1cccc(C2(CC(=O)N3CCN(CCO)CC3)CC(=O)N(C3CCCC3)C2=O)c1 (stereo not drawn)	-0.6	-18.9	0.1	-0.4	x	x
CN1[C@@H](C(=O)NCc2ccc(F)cc2)C[C@@H](c2ccco2)NS1(=O)=O	6.9	16.6	0.0	0.3	x	x
CCOC(=O)CSc1nc2sc(C(=O)OCC)c(C)c2c(=O)n1Cc1ccccc1OC	2.4	2.4	0.1	1.3	x	x
C/C(=N/NC(=O)c1ccncc1)c1ccc([N+](=O)[O-])cc1	4.0	13.0	0.8	-0.6	x	x
Cc1cnc(Nc2ccccc2)nc1NCCOc1ccccc1	7.2	-5.6	-0.1	6.0*	0.6	0.6
COC(=O)c1ccc(Cl)cc1NC(=O)N(C(C)C)C1CCN(C(C)=O)CC1	-8.7	1.1	-0.2	7.0*	1.8	-0.8
O=C(CCCn1c(=O)[nH]c2ccccc2c1=O)N1CCN(c2ccc(Cl)cc2)CC1	2.7	12.7	0.9	5.5*	0.4	-0.8
COc1ccc(C(=O)CC2(O)C(=O)N(CCc3ccccc3)c3ccccc32)cc1 (stereo not drawn)	2.8	13.2	0.1	-0.2	x	x
C/C(=N\NC(=O)Cc1cccn1C)c1cccnc1	-15.9	-2.2	0.0	0.8	x	x
SMILES	TEAD-YAP inh	MITF inh	FBW7 act	GPR151 activ	GPR151 confirm	GPR119 ag
Cc1cc(NC(=O)C2CC2)n(-c2nc3ccccc3[nH]2)n1	28.7	-0.8	-0.1	9.1*	-0.2	-5.2
O=C(NCc1ccco1)/C(=C\c1ccc(Br)cc1)NC(=O)c1ccccc1	0.8	-0.4	0.0	7.0*	0.6	-1.6
COc1ccc(OC)c(-c2ccnc(-n3ncc(C(=O)NCc4ccon4)c3C3CC3)n2)c1	-10.0	3.1	0.0	-0.7	x	x
COc1ccc(-c2noc(CN3CCN(c4ccccc4)CC3C)n2)c(OC)c1OC (stereo not drawn)	-4.7	11.7	0.1	4.9*	1.0	6.0
COc1ccc(OC)c(/C=C2\C(C)=C(C#N)c3nc(N)c(C#N)c(C)c32)c1	-14.8	-0.9	-0.2	7.2*	-0.1	3.4
Nc1ccc(Oc2ccc3ccccc3c2Cl)c(Cl)c1	-9.4	10.0	0.6	2.2	x	x
CCCNc1cc(N2CCN(Cc3ccc4c(c3)OCO4)CC2)ncn1	-12.7	1.6	-0.2	-0.8	x	x
O=C1c2ccccc2C(=O)C1(Nc1ccc(Br)cc1)c1ccccc1	16.0	-4.7	0.0	6.9*	-0.2	-2.9
CC(=O)c1ccc2c(c1)C1C=CCC1C(c1ccc(Br)cc1)N2 (stereo not drawn)	8.4	13.1	1.0	-0.5	x	x
CC(=O)Oc1cccc(C(=O)Nc2nc(C(C)(C)C)cs2)c1	-9.3	20.6	0.1	7.3*	-0.2	-4.8
C=CCn1c(=O)c2ccccc2n2c(SCC(=O)Nc3ccccc3C(=O)OC)nnc12	1.0	-6.9	-0.1	5.0*	0.1	-5.6
O=C(O)c1cccc2[nH]c(C(F)(F)F)nc12	11.5	15.6	0.2	0.7	x	x
Cc1ccc(C)c(N(C)S(=O)(=O)c2c(C)nn(C)c2C)c1	-1.1	-1.7	0.6	-0.7	x	x
O=C(O)c1nccnc1C(=O)NCCc1ccccc1	0.0	2.6	-0.1	0.1	x	x
CN(C)c1ccc(C(=O)NCc2ccc3c(c2)CCO3)cc1	-2.7	-4.5	1.1	-0.2	x	x
COc1ccc(/C=N/OCc2nnc(-c3cccc([N+](=O)[O-])c3)o2)cc1	-4.5	5.9	-0.2	0.1	x	x
CC(C)C[C@@H]1NC(=O)[C@@H]2C[C@H](NC(=O)c3cccnc3)CN2C1=O	-14.1	-3.6	0.1	-0.5	x	x
COC(=O)c1cc(OC)c(OC)cc1NC(=O)c1cc(Cl)ccc1Cl	-8.2	-2.5	-0.1	6.3*	0.8	2.4
CC(=O)Nc1ccc(-c2cnc3cccc(-c4ccncc4)c3c2)cc1	-13.3	13.5	-0.5	5.0*	-0.2	-8.7
O=C(NCCCO)c1cccc([N+](=O)[O-])c1	-0.9	1.5	0.2	5.1*	0.5	6.2
COc1ccccc1N1CCN(C(c2ccc(N(C)C)cc2)c2nnnn2C(C)C)CC1 (stereo not drawn)	0.2	8.4	0.0	5.3*	1.3	4.8
COC(=O)c1ccc(F)c(S(=O)(=O)N2CCOCC2)c1	17.3	9.1	0.3	1.1	x	x
